Assay results reported in PubChem BioAssay (NCATS).
Results filed as inconclusive are left out. Where a call stands in place of a potency, no number is given. Calls of active or inactive are those of the source. Unless noted, the call rests on the fitted dose curve; in most records, active means well fitted curve in the direction sought with a large enough effect; inconclusive means small, poorly fitted or top-dose-only effect, or another doubt; inactive means no such curve, though single readings can be large; an effect the other way counts as inactive or inconclusive.

Tests used:
[1] = MultiTox-Fluor Cytotoxicity Assay - LYMP1-001 - Dead Cells (AID 946)
In short: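 Seed 2500 LYMP1-001 cells/well, incubate 5 hr at 37 C; add compound, 16 hr at 37 C; add MultiTox-Fluor reagent, 60 min RT; read dead-cell fluorescence Ex/Em=485/520. Normalize to DMSO and 15 uM tetraoctylammonium bromide.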

[2] = MultiTox-Fluor Cytotoxicity Assay - LYMP1-001 - Live Cells (AID 947)
[3] = MultiTox-Fluor Cytotoxicity Assay - LYMP1-002 - Live Cells (AID 955)
In short: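 Human lymphoblastoid LYMP1-002 cells, 2500/well in complete medium, rested 5 hr at 37 C, then exposed to compounds for 16 hr at 37 C. Live-cell protease cleavage of GF-AFC read by fluorescence (Ex/Em 405/510) after 60 min at room temperature; AC50 from Hill fits.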

[4] = target: Pyruvate kinase (Leishmania mexicana) (UniProt Q27686); assay: qHTS Validation Assay for Inhibitors of Leishmania Mexicana Pyruvate Kinase (AID 945)
Sequence of Pyruvate kinase (Leishmania mexicana) (Q27686 2-499 E452W): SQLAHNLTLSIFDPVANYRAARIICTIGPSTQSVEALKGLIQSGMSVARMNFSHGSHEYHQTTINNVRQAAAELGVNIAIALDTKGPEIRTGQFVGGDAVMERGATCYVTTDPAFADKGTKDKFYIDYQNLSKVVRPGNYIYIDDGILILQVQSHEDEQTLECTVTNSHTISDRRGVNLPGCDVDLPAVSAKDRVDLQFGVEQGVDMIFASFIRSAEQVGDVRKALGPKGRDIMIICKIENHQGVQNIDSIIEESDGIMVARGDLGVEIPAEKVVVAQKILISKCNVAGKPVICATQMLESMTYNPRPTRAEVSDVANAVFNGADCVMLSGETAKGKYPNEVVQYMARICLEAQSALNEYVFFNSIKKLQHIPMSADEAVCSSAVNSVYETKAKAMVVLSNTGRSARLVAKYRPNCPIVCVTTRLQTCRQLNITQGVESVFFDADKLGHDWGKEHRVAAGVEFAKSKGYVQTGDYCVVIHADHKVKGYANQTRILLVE
In short: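 Purified LmPYK (E451W mutant, 0.2 nM) was incubated 1 h at room temperature with 0.5 mM PEP and 0.1 mM ADP in 50 mM imidazole pH 7.2, 50 mM KCl, 7 mM MgCl2; ATP formed was read by PKLight luminescence, normalized to DMSO wells.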

[5] = target: Pyruvate kinase PKM (Homo sapiens) (UniProt P14618); assay: qHTS Assay for Activators of Human Muscle Pyruvate Kinase (AID 954; active means well fitted curve in the direction sought with a large enough effect, not every such curve was filed as active)
Sequence of Pyruvate kinase PKM (Homo sapiens) (P14618 whole entry, looked up): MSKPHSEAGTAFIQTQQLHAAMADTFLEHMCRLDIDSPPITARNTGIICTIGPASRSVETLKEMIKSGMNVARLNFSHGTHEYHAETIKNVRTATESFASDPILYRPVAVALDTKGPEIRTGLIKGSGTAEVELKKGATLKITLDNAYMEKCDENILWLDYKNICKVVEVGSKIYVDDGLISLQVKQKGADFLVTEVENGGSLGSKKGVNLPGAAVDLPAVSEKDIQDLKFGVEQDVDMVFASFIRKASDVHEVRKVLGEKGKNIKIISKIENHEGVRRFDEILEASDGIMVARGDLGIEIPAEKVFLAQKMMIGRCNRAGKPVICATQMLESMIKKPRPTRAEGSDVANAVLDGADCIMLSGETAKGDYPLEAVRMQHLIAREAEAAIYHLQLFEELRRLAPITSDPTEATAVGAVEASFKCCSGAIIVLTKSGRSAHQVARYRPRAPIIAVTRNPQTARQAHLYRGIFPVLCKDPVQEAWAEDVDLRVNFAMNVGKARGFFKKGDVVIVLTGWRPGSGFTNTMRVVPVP
In short: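 Reaction: 0.1 nM purified PKM2 with 0.5 mM phosphoenolpyruvate and 0.1 mM ADP, room temperature, 1 h. Readout: luciferase-based ATP luminescence after stop reagent. Activators judged against a 0.3 nM enzyme column.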

[6] = MultiTox-Fluor Cytotoxicity Assay - LYMP1-002 - Dead Cells (AID 960); further: nearly all actives have a fitted effect of over 60% in size
In short: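 Human lymphoblastoid cells (LYMP1-002), 2500/well in complete medium, were exposed to compounds for 16 hr at 37 C. Dead-cell protease activity was read as bis-AAF-R110 fluorescence (Ex/Em 485/520), normalized to DMSO and 15 uM tetraoctylammonium bromide; AC50 from Hill fits.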

[7] = MultiTox-Fluor Cytotoxicity Assay - LYMP1-003 - Dead Cells (AID 961); further: nearly all actives have a fitted effect of over 70% in size
In short: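 LYMP1-003 lymphoblastoid, 2500 cells/well, 5 hr settle then 16 hr cpd at 37 C; MultiTox-Fluor reagent 60 min RT; Ex/Em 485/520 dead-cell signal; norm. DMSO = 0%, 15 uM tetraoctylammonium bromide = 100%; Hill AC50.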

Question: What does the source list for `Oc1ccccc1O`?
Answer: Potency [1]: inactive; Potency [2]: inactive; Potency [3]: inactive

Question: With `COc1cccc(C(=O)NCCN2CCN(c3ccc(Cl)cc3)CC2)c1` as the molecule, how does the Potency [4] read?
Answer: The Potency was “inactive”.

Question: And the outcome [5]?
Answer: Its outcome is “inactive”.

Question: Which Potency [4] does the source give for `CCCn1c(=O)c2[nH]c(-c3ccc(OCC(=O)NCCN)cc3)nc2n(CCC)c1=O` here?
Answer: Its Potency is “inactive”.

Question: And the outcome [5]?
Answer: The outcome was “inactive”.

Question: With `CN1[C@@H]2CC[C@H]1CC(OC(c1ccccc1)c1ccccc1)C2` (some centres not stated) as the molecule, how does the Potency [4] read?
Answer: Its Potency is “inactive”.

Question: What about the outcome [5] of the same molecule?
Answer: The outcome was “inactive”.

Question: For `COc1ccccc1N1CCN(CCCCNS(=O)(=O)c2cccc3c(N(C)C)cccc23)CC1`, which Potency [4] is on record?
Answer: Its Potency is “inactive”.

Question: What about the outcome [5] of the same molecule?
Answer: Its outcome is “inactive”.

Question: Which Potency [4] does the source give for `O=Nc1ccc2oc(=O)ccc2c1` here?
Answer: Its Potency is “inactive”.

Question: And the outcome [5]?
Answer: The outcome was “inactive”.

Question: Which results are given for `Cn1c(=O)c2[nH]c(-c3ccccc3)nc2n(C)c1=O`?
Answer: Potency [4]: inactive; outcome [5]: inactive

Question: What does the source list for `NC(=O)C(=O)O`?
Answer: Potency [4]: inactive; outcome [5]: inactive

Question: Which results are given for `CC1(C)CCC=[N+]1[O-]`?
Answer: Potency [4]: inactive; outcome [5]: inactive

Question: With `O=C(c1cc(O)c(O)c([N+](=O)[O-])c1)c1ccccc1F` as the molecule, how does the Potency [4] read?
Answer: Its Potency is “inactive”.

Question: And the outcome [5]?
Answer: Its outcome is “inactive”.

Question: What does the source list for `CCN1/C(=C/C(C)=O)Sc2ccc(OC)cc21`?
Answer: Potency [4]: inactive; outcome [5]: inactive

Question: What does the source list for `c1cnc2c(c1)ccc1cccnc12`?
Answer: Potency [4]: inactive; outcome [5]: inactive; Potency [3]: inactive; Potency [6]: inactive; Potency [7]: inactive

Question: What does the source list for `CC(=O)SCC[N+](C)(C)C`?
Answer: Potency [4]: inactive; outcome [5]: inactive

Question: Which results are given for `NO`?
Answer: Potency [4]: inactive; outcome [5]: inactive

Question: For `C[N+]1(C)CCC(OC(=O)C(c2ccccc2)c2ccccc2)CC1`, which Potency [4] is on record?
Answer: Its Potency is “inactive”.

Question: And the outcome [5]?
Answer: Its outcome is “inactive”.

Question: What does the source list for `CN(C)C(N)=NCCC[C@H](N)C(=O)O`?
Answer: Potency [4]: inactive; outcome [5]: inactive

Question: Which Potency [4] does the source give for `C=C[C@H]1CN2CC[C@@H]1C[C@@H]2[C@@H](O)c1ccnc2ccc(OC)cc12` here?
Answer: The Potency was “inactive”.

Question: What about the outcome [5] of the same molecule?
Answer: The outcome was “inactive”.

Question: Which Potency [4] does the source give for `Brc1c(Br)c(Br)c2n[nH]nc2c1Br` here?
Answer: Its Potency is “inactive”.

Question: What about the outcome [5] of the same molecule?
Answer: The outcome was “inactive”.

Question: Which results are given for `NC[C@@H]1O[C@H](C23CC4CC(CC(C4)C2)C3)Cc2c1ccc(O)c2O`?
Answer: Potency [4]: inactive; outcome [5]: inactive
